Source: PubChem BioAssay (EPA / NIEHS)
“And” between values parts separate entries of the source, which are not always exact repeats. Equal entries are not always repeated. A structure can be active in one record and inactive in another. The source made the active and inactive calls. Rule for the calls: active = hit-call score of the fitted dose curve at least 0.9, where 1 is the maximum; inactive = score below 0.9.

The compounds below were run against Aryl hydrocarbon receptor (Homo sapiens) (UniProt P35869) (assay: ATG_Ahr_CIS: Attagene CIS-FACTORIAL HepG2 Assay for human Aryl Hydrocarbon Receptor (Ahr) (AID 2282930)). Details: HepG2 AhR cis-factorial reporter transcription; actives raise or lower the signal.
Chain of Aryl hydrocarbon receptor (Homo sapiens) (P35869 whole entry, looked up): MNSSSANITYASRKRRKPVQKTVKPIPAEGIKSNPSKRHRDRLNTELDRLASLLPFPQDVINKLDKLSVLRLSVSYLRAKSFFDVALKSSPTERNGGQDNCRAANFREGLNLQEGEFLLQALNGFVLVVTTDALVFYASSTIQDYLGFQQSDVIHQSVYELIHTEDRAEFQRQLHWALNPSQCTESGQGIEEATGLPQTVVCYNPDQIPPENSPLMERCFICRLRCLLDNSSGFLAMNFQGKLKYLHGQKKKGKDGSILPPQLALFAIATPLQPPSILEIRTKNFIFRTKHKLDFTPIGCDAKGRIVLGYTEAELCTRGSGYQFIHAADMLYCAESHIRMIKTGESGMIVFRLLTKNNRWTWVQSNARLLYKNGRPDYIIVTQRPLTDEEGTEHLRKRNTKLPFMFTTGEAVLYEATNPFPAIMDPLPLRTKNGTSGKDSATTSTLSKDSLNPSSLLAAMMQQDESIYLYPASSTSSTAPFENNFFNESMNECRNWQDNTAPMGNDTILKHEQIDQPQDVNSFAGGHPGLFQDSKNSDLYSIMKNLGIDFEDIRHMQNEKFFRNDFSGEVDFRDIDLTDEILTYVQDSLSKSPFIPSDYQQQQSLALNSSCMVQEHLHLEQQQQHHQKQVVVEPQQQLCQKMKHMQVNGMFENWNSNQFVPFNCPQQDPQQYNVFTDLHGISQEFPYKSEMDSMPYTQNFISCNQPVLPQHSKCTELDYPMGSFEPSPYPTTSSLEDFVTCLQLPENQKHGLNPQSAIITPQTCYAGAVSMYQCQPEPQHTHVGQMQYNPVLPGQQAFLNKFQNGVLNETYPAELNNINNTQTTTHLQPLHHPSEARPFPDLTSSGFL
Protocol: ATG_CIS is a cell-based, multiplexed-readout assay that uses HepG2, a human liver cell line, with measurements taken at 24 hours after chemical dosing in a 24-well plate.ATG_Ahr_CIS is one of 52 assay component(s) measured or calculated from the ATG_CIS assay. It is designed to make measurements of mRNA induction, a form of inducible reporter, as detected with fluorescence intensity signals by Reverse transcription polymerase chain reaction (RT-PCR) and Capillary electrophoresis technology.Data from the assay component ATG_Ahr_CIS was analyzed into 1 assay endpoint. This assay endpoint, ATG_Ahr_CIS, was analyzed with bidirectional fitting relative to DMSO as the negative control and baseline of activity. Using a type of inducible reporter, measures of mRNA for gain or loss-of-signal activity can be used to understand the reporter gene at the transcription factor-level as they relate to the gene AHR. Furthermore, this assay endpoint can be referred to as a primary readout, because this assay has produced multiple assay endpoints where this one serves a reporter gene function. To generalize the intended target to other relatable targets, this assay endpoint is annotated to the dna binding intended target family, where the subfamily is basic helix-loop-helix protein.
Human liver HepG2 cells are transiently transfected with multiple reporter transcription units (MRTUs) in 6-well plates using FuGene 6 reagent (Roche; 3 ml FuGene/1 mg DNA). The MRTU constructs are regulated by a cis-regulating element (promoter). […] A major difference between the CIS and TRANS system is that in CIS activities of endogenous TFs are measured, whereas the TRANS assay evaluates changes in activities of exogenous, chimeric NR-Gal4 proteins. […] At the end of 24 hour incubation, total RNA was isolated using TriZol reagent (Invitrogen). The isolated RNA is then reverse-transcribed using oligo(dT) primer and Mo-MLV reverse transcriptase (Invitrogen) with DNAse I (Ambion) treatment for 30 min. The one-tenth of the produced cDNA was amplified by PCR using Taq DNA polymerase (Invitrogen) and two reporter sequence-specific primers. The PCR products were fluorescently labeled by primer extension with 6-arboxyfluorescein (6-FAM) 5'-labeled reporter sequence-specific primer (2 min at 95 C, 20 s at 68 C and 10 min at 72 C) and these products were digested with 5U of HpaI (New England Biolabs) for 2h at 37 C. […] The raw capillary electrophoresis data was processed using Attagraph software (Attagene).

Q: For `O=C(O)c1cc2ccccc2cc1O`, which AC50 is on record?
A: 4.5 µM (active)

Q: How did the outcome turn out when `CC(C)Cc1ccc(C(C)C(=O)O)cc1` (stereo not given) was run?
A: inactive

Q: For `CCCCCCCCSCc1cc(C)c(O)c(CSCCCCCCCC)c1`, which outcome is on record?
A: inactive

Q: With `O=C1CCC(=O)N1` as the compound, how does the outcome read?
A: inactive

Q: Which outcome does the source give for `CCCCOCCOCCO` here?
A: inactive

Q: With `CCCCCCCCCC(=O)OCC` as the compound, how does the AC50 read?
A: 58.8 µM (active)

Q: For `Brc1cc(Br)cc(Br)c1`, which outcome is on record?
A: inactive

Q: How did the outcome turn out when `NCCN1CCNCC1` was run?
A: inactive

Q: With `N#CCCNCCC#N` as the compound, how does the outcome read?
A: inactive

Q: With `COC(=O)c1cccc(C(=O)OC)c1` as the compound, how does the AC50 read?
A: 71.4 µM (active)

Q: For `OCCCO`, which outcome is on record?
A: inactive

Q: For `CCCOC(=O)CC`, which outcome is on record?
A: inactive

Q: With `C=C/C(C)=C/C/C=C(\C)CCC=C(C)C` as the compound, how does the outcome read?
A: inactive

Q: `NNC(=O)OCc1ccccc1` was tested. Which outcome did it give?
A: inactive

Q: Which outcome does the source give for `CC(C)CCOC(=O)CC(C)C` here?
A: inactive

Q: With `NC(N)=S` as the compound, how does the outcome read?
A: inactive

Q: `C=C(C)C(N)=O` was tested. Which outcome did it give?
A: inactive

Q: `CCCCCCC(C)O` (stereo not given) was tested. Which outcome did it give?
A: inactive

Q: For `CCCCCCCCCCO[C@@H]1O[C@H](CO)[C@@H](O)[C@H](O)[C@H]1O`, which outcome is on record?
A: inactive

Q: With `C=C1CC/C=C(\C)CC[C@@H]2[C@@H]1CC2(C)C` as the compound, how does the outcome read?
A: inactive

Q: For `CC(CO)c1ccccc1` (stereo not given), which outcome is on record?
A: inactive

Q: How did the outcome turn out when `OCCN1CCOCC1` was run?
A: inactive

Q: How did the outcome turn out when `CC(O)COCC(C)O` (stereo not given) was run?
A: inactive

Q: For `C1CCCNCC1`, which AC50 is on record?
A: 62.5 µM (active)

Q: `CC(C)(C)c1ccc(S)cc1` was tested. Which outcome did it give?
A: inactive

Q: Which outcome does the source give for `CC/C=C\CCOC(C)OCC` (stereo not given) here?
A: inactive

Q: With `C=CC(O)CCCCC` (stereo not given) as the compound, how does the outcome read?
A: inactive

Q: With `Cc1cc(O)c(C)c(C)c1O` as the compound, how does the AC50 read?
A: 17.8 µM (active)

Q: With `CCCC1CCOC(C)S1` (stereo not given) as the compound, how does the outcome read?
A: inactive

Q: For `CCCO[Si](OCCC)(OCCC)OCCC`, which outcome is on record?
A: inactive

Q: `C=CC(=O)OCC(CO)(COC(=O)C=C)COC(=O)C=C` was tested. Which outcome did it give?
A: inactive

Q: `c1ccc2c(c1)-c1ccc3ccc4cccc5cc-2c1c3c45` was tested. Which AC50 did it give?
A: 0.543 µM (active)

Q: For `NC(=O)c1cccnc1`, which AC50 is on record?
A: 29 µM (active)

Q: `CCC(C)(C)c1cc(O)c(C(C)(C)CC)cc1O` was tested. Which outcome did it give?
A: inactive

Q: With `CN(C)c1ccc(C=O)cc1` as the compound, how does the outcome read?
A: inactive

Q: For `CC(C)(O)C(=O)c1ccc(OCCO)cc1`, which outcome is on record?
A: inactive

Q: With `c1ccc2scnc2c1` as the compound, how does the AC50 read?
A: 50.8 µM (active)

Q: For `c1ccc(OCCOc2ccccc2)cc1`, which AC50 is on record?
A: 0.142 µM (active)

Q: Which results are given for `C[C@]12CC[C@@H]3c4ccc(O)cc4CC[C@H]3[C@@H]1CC[C@@H]2O`?
A: outcome: inactive; AC50: 27.7 µM (active) and 62.5 µM (active)
